Consider 31 molecules from PubChem BioAssay (NCATS).

Results filed as inconclusive are left out. Entries that show only a call come without a potency. The source made the active and inactive calls. The call rests on the fitted dose curve; in most records, active means well fitted curve in the direction sought with a large enough effect; inconclusive means small, poorly fitted or top-dose-only effect, or another doubt; inactive means no such curve, though single readings can be large; an effect the other way counts as inactive or inconclusive.
Potency means the concentration at half of the fitted maximal effect.

One assay is described as follows: Quantitative High-Throughput drug screen in 47 multiple myeloma cell lines against the NCATS MIPE library collection: MOLP8_DSMZ cell viability assay (AID 1918977). Further: nearly all actives have a fitted effect of over 45% in size. The settings on record: MOLP8 myeloma viability, CellTiter-Glo ATP luminescence, 48 h; series mostly up to 45.8 µM. The procedure, abridged:
(§1)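 Plated at 500 cells per well, myeloma lines received MIPE 4.0 compounds by pin tool. Following 48 h culture at 37 °C, CellTiter-Glo luminescence gave viability relative to DMSO and media-only controls.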
(In general: Cellular ATP, detected with luciferase, serves as a proxy for viable cell number.)
`COC[C@@H](c1ccc(C(F)(F)F)cc1)N1CCN(C2(C)CCN(C(=O)c3c(C)ncnc3C)CC2)C[C@H]1C`: the Potency result was “inactive”.

With `C[C@H]1[C@H](NC(=O)C(=NOC(C)(C)C(=O)O)c2csc(N)n2)C(=O)N1S(=O)(=O)O`, the Potency entry was “inactive”.

On to `Clc1ccc(COC(Cn2ccnc2)c2ccc(Cl)cc2Cl)cc1` (stereo not drawn), for which the Potency entry is “inactive”.

In the case of `C[C@@H]1CCN(C(=O)CC#N)C[C@H]1N(C)c1ncnc2[nH]ccc12`, the Potency entry was “inactive”.

For `CC(=NNC(=S)N1CCC1)c1ccccn1`, the Potency entry was “inactive”.

As to `Clc1ccc(-c2nc3sccn3c2C=NOCc2ccc(Cl)c(Cl)c2)cc1`, the Potency result is “inactive”.

Regarding `CCc1ccc(OCc2ccccc2C(=O)Nc2ccc3nc(C)cc(N)c3c2)cc1`, the Potency was 7.43 µM (active).

The next assay in a line: Quantitative High-Throughput drug screen in 47 multiple myeloma cell lines against the NCATS MIPE library collection: NCIH929_DSMZ cell viability assay (AID 1918978). Further: nearly all actives have a fitted effect of over 35% in size. The settings on record: NCI-H929 myeloma viability, CellTiter-Glo ATP, 48 h; series mostly up to 45.8 µM. In outline: as §1
For `O=C1c2ccccc2-[n+]2ccc3c([nH]c4ccccc43)c21`, the Potency was 3.32 µM (active).

`COC[C@@H](c1ccc(C(F)(F)F)cc1)N1CCN(C2(C)CCN(C(=O)c3c(C)ncnc3C)CC2)C[C@H]1C`: the Potency is 9.35 µM (active).

On to `O=c1c(-c2ccc(O)cc2)coc2cc(O)ccc12`, for which the Potency entry was “inactive”.

On to `O=c1cc(N2CCOCC2)oc2c(-c3cccc4c3sc3ccccc34)cccc12`, for which the Potency is 3.72 µM (active).

As to `CC(=O)OC1C(C)OC(Oc2c(-c3ccc(O)cc3)oc3cc(O)cc(O)c3c2=O)C(O)C1OC(C)=O` (stereo not drawn), the Potency result was “inactive”.

For `C[C@H]1[C@H](NC(=O)C(=NOC(C)(C)C(=O)O)c2csc(N)n2)C(=O)N1S(=O)(=O)O`, the Potency entry is “inactive”.

For `O=c1cc(CN2CCOCC2)occ1OCCCCCSc1ccnc2cc(C(F)(F)F)ccc12`, the Potency was 3.72 µM (active).

Consider `O=C1NC(=O)C(=Cc2ccc3nccnc3c2)S1`, for which the Potency is 3.63 µM (active).

On to `COCCOc1nc(-c2ccc(Cl)c(Cl)c2)n(-c2ccc(NC(=O)CCl)cc2)n1`, for which the Potency is 13.2 µM (active).

`Oc1ccc(C2CCN(c3ccnc4ccccc34)CC2)cc1O`: the Potency was 18.7 µM (active).

With `C[C@@H]1CCN(C(=O)CC#N)C[C@H]1N(C)c1ncnc2[nH]ccc12`, the Potency result is “inactive”.

On to `C[C@H](NC(=O)C(=O)Nc1ccccc1C(C)(C)C)C(=O)N[C@@H](CC(=O)O)C(=O)COc1c(F)c(F)cc(F)c1F`, for which the Potency entry was “inactive”.

For `CC(C)OC(=O)CCCC=CC[C@@H]1[C@H](C=C[C@@H](O)COc2cccc(C(F)(F)F)c2)[C@H](O)C[C@@H]1O`, the Potency is 18.7 µM (active).

As for `O=C(NCc1ccncc1)C12C[C@H]3C[C@@H](C1)CC(c1ccc(Cl)cc1)(C3)C2`, the Potency result was “inactive”.

On to `CC(=NNC(=S)N1CCC1)c1ccccn1`, for which the Potency entry was “inactive”.

`Clc1ccc(-c2nc3sccn3c2C=NOCc2ccc(Cl)c(Cl)c2)cc1`: the Potency result was “inactive”.

Turning to `CC(C)(C)Cn1c(N)nc2ccc(-c3[nH]c(C(C)(C)C)nc3-c3ccc(F)cc3)nc21`, the Potency is 26.4 µM (active).

Regarding `O=C(O)[C@H]1O[C@H](Oc2cc3oc(-c4ccccc4)cc(=O)c3c(O)c2O)[C@H](O)[C@@H](O)[C@H]1O`, the Potency result was “inactive”.

On to `Oc1ccc(C2=Cc3ccc(O)cc3OC2)cc1`, for which the Potency was 2.09 µM (active).

Consider `NC(=O)c1cnc(-c2ccc(C3(N)CCC3)cc2)c(-c2ccccc2)c1`, for which the Potency was 1.48 µM (active).

Take `CCc1ccc(OCc2ccccc2C(=O)Nc2ccc3nc(C)cc(N)c3c2)cc1`: the Potency is 1.05 µM (active).

A short description of another assay: Quantitative High-Throughput drug screen in 47 multiple myeloma cell lines against the NCATS MIPE library collection: OCIMY1_PLB cell viability assay (AID 1918979). Further: nearly all actives have a fitted effect of over 35% in size. The settings on record: OCI-MY1 myeloma viability, CellTiter-Glo ATP, 48 h; series mostly up to 45.8 µM. In outline:
as §1
As to `CC[C@]1(O)C[C@@H]2CN(CCc3c([nH]c4ccccc34)[C@@](C(=O)OC)(c3cc4c(cc3OC)N(C=O)[C@@H]3C45CCN4CC=C[C@](CC)([C@H]45)[C@@H](OC(C)=O)[C@]3(O)C(=O)OC)C2)C1` (stereo partly drawn), the Potency was 26.4 µM (active).

With `NC(=O)[C@@H](CCC(F)(F)F)N(Cc1ccc(-c2ncon2)cc1F)S(=O)(=O)c1ccc(Cl)cc1`, the Potency entry was “inactive”.

Consider `COC[C@@H](c1ccc(C(F)(F)F)cc1)N1CCN(C2(C)CCN(C(=O)c3c(C)ncnc3C)CC2)C[C@H]1C`, for which the Potency entry is “inactive”.

Consider `CCN(CC)CCOc1ccc(C(=C(Cl)c2ccccc2)c2ccccc2)cc1`, for which the Potency result was “inactive”.

Regarding `O=C1NC(=O)C(=Cc2ccc3c(c2)OC(F)(F)O3)S1`, the Potency result is “inactive”.

As for `C[C@H]1[C@H](NC(=O)C(=NOC(C)(C)C(=O)O)c2csc(N)n2)C(=O)N1S(=O)(=O)O`, the Potency entry was “inactive”.

On to `CS(=O)(=O)N(Cc1ccco1)CC(O)Cn1c2ccccc2c2ccccc21` (stereo not drawn), for which the Potency result was “inactive”.

For `C[C@@H]1CCN(C(=O)CC#N)C[C@H]1N(C)c1ncnc2[nH]ccc12`, the Potency entry is “inactive”.

On to `CC=CC[C@@H](C)C(=O)[C@H]1C(=O)N[C@@H](C(C)C)C(=O)N(C)CC(=O)N(C)[C@@H](CC(C)C)C(=O)N[C@@H](C(C)C)C(=O)N(C)[C@@H](CC(C)C)C(=O)N[C@@H](C)C(=O)N[C@H](C)C(=O)N(C)[C@@H](CC(C)C)C(=O)N(C)[C@@H](CC(C)C)C(=O)N(C)[C@@H](C(C)C)C(=O)N1C`, for which the Potency result was “inactive”.

On to `CN(C)C1CCN(C(=O)c2ccc(NC(=O)Nc3nc(N4CCOCC4)nc(N4CCOCC4)n3)cc2)CC1`, for which the Potency is 5.9 µM (active).

Turning to `CC(=NNC(=S)N1CCC1)c1ccccn1`, the Potency is 0.0074 µM (active).

With `Clc1ccc(-c2nc3sccn3c2C=NOCc2ccc(Cl)c(Cl)c2)cc1`, the Potency result was “inactive”.

In the case of `C[C@H](NC(=O)c1sccc1OCc1ccc(Cl)cc1)c1ccccc1`, the Potency is 16.6 µM (active).

Consider `NC(=O)c1cccc(-c2cc(Nc3ccc(OC(F)(F)F)cc3)ncn2)c1`, for which the Potency entry was “inactive”.

For `CCc1ccc(OCc2ccccc2C(=O)Nc2ccc3nc(C)cc(N)c3c2)cc1`, the Potency is 8.33 µM (active).
